The supplement of paper PMC10720658
± gives the standard deviation of the averaged measurements.

These compounds were tested on AEK1 (Tb927.3.2440) (assay: percent reduction in TR-FRET probe signal relative to DMSO control; higher = stronger displacement of ATP-site probe (binding)). Conditions: 1 µM; incubation time 1 h.

Compared with `Cc1csc(-c2nnc(Nc3ccc(Oc4ncccc4-c4ccnc(N)n4)cc3)c3ccccc23)c1`, `Cl.Cl.Clc1ccc(Nc2nnc(Cc3ccncc3)c3ccccc23)cc1` [Vatalanib (PTK787) 2HCl] is lower in “percent reduction in TR-FRET probe signal” value (shortened to “percent reduction”): 55.7 ± 11% for the first, 4.61 ± 8.7% for the second.

`Cc1ccc(C(=O)Nc2ccc(CN3CCN(C)CC3)c(C(F)(F)F)c2)cc1C#Cc1cnc2cccnn12` and `CCN1CCN(Cc2ccc(C(=O)Nc3ccc(C)c(Oc4ccc5c(c4)CC(=O)N5)c3)cc2C(F)(F)F)CC1` are within error of each other in “percent reduction” value: 0.933 ± 14% for the first, -7.33 ± 8.7% for the second.

`CN1CC[C@H](c2c(O)cc(O)c3c(=O)cc(-c4ccccc4Cl)oc23)[C@H](O)C1` [Flavopiridol (Alvocidib)] and `CN1CC[C@@H](c2c(O)cc(O)c3c(=O)cc(-c4ccccc4Cl)oc23)[C@@H]1CO.Cl` are within error of each other in “percent reduction” value: -2.55 ± 4.6% for the first, 4 ± 2.6% for the second.

`Oc1cccc(-c2nc(N3CCOCC3)c3oc4ncccc4c3n2)c1` and `N#CCNC(=O)c1ccc(-c2ccnc(Nc3ccc(N4CCOCC4)cc3)n2)cc1` are within error of each other in “percent reduction” value: -5.8 ± 6.4% for the first, 16.3 ± 16% for the second.

`N#Cc1ccc2[nH]c(O)c(-c3ccc(CN4CCOCC4)cn3)c2c1` and `S=C(NCc1ccc2c(c1)OCO2)N1CCN(c2ncnc3c2oc2ccccc23)CC1` [Amuvatinib (MP-470)] are within error of each other in “percent reduction” value: -12.4 ± 8.1% for the first, 3.8 ± 9.9% for the second.

`Cc1ncc(-c2ccnc(Nc3ccc(S(C)(=O)=O)cc3)n2)n1C(C)C` and `Cc1cc(Nc2cc(N3CCN(C)CC3)nc(Sc3ccc(NC(=O)C4CC4)cc3)n2)n[nH]1` [VX-680 (Tozasertib, MK-0457)] are within error of each other in “percent reduction” value: -3.5 ± 1.6% for the first, 10.3 ± 20% for the second.

First: COc1cc(Nc2ncc(F)c(Nc3ccc4c(n3)NC(=O)C(C)(C)O4)n2)cc(OC)c1OC [R406 (free base)]
Second: CCC(=O)Nc1cccc(Oc2nc(Nc3ccc(N4CCN(C)CC4)cc3OC)ncc2Cl)c1
The “percent reduction” value of the first is higher: 87.4 ± 6% for the first, -15.7 ± 6.4% for the second.

`C=CC(=O)Nc1cccc(Nc2nc(Nc3ccc(N4CCN(C(C)=O)CC4)cc3OC)ncc2C(F)(F)F)c1` and `CC[C@@H]1C(=O)N(C)c2cnc(Nc3ccc(C(=O)NC4CCN(C)CC4)cc3OC)nc2N1C1CCCC1` are within error of each other in “percent reduction” value: -2.96 ± 7.5% for the first, -1.92 ± 12% for the second.

First: O=C(O)c1ccc(-c2c[nH]c3ncc(-c4ccccc4)cc23)cc1C1CCCC1
Second: CN1CCC(Nc2nc(Nc3ccc(Oc4ccccc4)cc3)c3c(=O)[nH]cc(Br)c3n2)CC1
The “percent reduction” value of the first is lower: -2.47 ± 9.6% for the first, 35.3 ± 9.5% for the second.

`CN1CCN(CCOc2cc(OC3CCOCC3)c3c(Nc4c(Cl)ccc5c4OCO5)ncnc3c2)CC1` [Saracatinib (AZD0530)] and `CN(C)C/C=C/C(=O)Nc1cc2c(Nc3ccc(F)c(Cl)c3)ncnc2cc1O[C@H]1CCOC1` [Afatinib (BIBW2992)] are within error of each other in “percent reduction” value: 11.4 ± 13% for the first, 15.6 ± 31% for the second.

`CCOc1cc2ncc(C#N)c(Nc3ccc(F)c(Cl)c3)c2cc1NC(=O)/C=C/CN(C)C` [Pelitinib (EKB-569)] and `CNC(=O)c1ccc(C)c(-n2c(C)cc(OCc3ccc(F)cc3F)c(Br)c2=O)c1` are within error of each other in “percent reduction” value: 4.14 ± 4.7% for the first, -1.42 ± 7.4% for the second.

Compared with `O=C1NC(=O)/C(=C/c2cccc(C(F)(F)F)c2)S1`, `CN1CCC(CNc2ccc3ncc(-c4cccc(OC(F)(F)F)c4)n3n2)CC1` [SGI-1776 free base] is higher in “percent reduction” value: -3.02 ± 1.9% for the first, 30 ± 15% for the second.

`CO[C@H]1C[C@@H]2CC[C@@H](C)[C@@](O)(O2)C(=O)C(=O)N2CCCC[C@H]2C(=O)O[C@H]([C@H](C)C[C@@H]2CC[C@@H](OC(=O)C(C)(CO)CO)[C@H](OC)C2)CC(=O)[C@H](C)/C=C(\C)[C@@H](O)[C@@H](OC)C(=O)[C@H](C)C[C@H](C)/C=C/C=C/C=C/1C` and `CCn1c(-c2nonc2N)nc2c(C#CC(C)(C)O)ncc(OC[C@H]3CCCNC3)c21` are within error of each other in “percent reduction” value: 2.13 ± 12% for the first, 8.8 ± 4.9% for the second.

`CC(C)(C)c1cnc(CSc2cnc(NC(=O)C3CCNCC3)s2)o1` and `N#C/C(=C\c1ccc(O)c(O)c1)C(=O)NCc1ccccc1` [AG-490 (Tyrphostin B42)] are within error of each other in “percent reduction” value: -4.82 ± 4.6% for the first, -5.12 ± 12% for the second.

`CS(=O)c1ccc(-c2nc(-c3ccc(F)cc3)c(-c3ccncc3)[nH]2)cc1` (stereo unspecified) and `C[C@H](Nc1ncnc2[nH]cnc12)c1cc2ccc(F)cc2nc1-c1ccccn1` are within error of each other in “percent reduction” value: -6.83 ± 8.7% for the first, -3.52 ± 7.7% for the second.

`CCCCCCCCCCCCCCCCCCOP(=O)([O-])OC1CC[N+](C)(C)CC1` [Perifosine (KRX-0401)] was tested, and the “percent reduction” value was -18.1 ± 6.6%.
